Experimental data published in the supplement of paper PMC13380429.

Legend:
[1] = system: Vero E6 infected with SARS-CoV-2; assay: morphology score (similarity to uninfected cells); higher = more like uninfected cells; conditions: 24 h
[2] = system: Vero E6 infected with SARS-CoV-2; assay: SARS-CoV-2 infection rate relative to infected DMSO; higher = more infection, active = 60 or less; conditions: 24 h

| SMILES | morphology score [1] | SARS-CoV-2 infection rate [2] |
| --- | --- | --- |
| CCN(CCCOc1ccc2c(Nc3cc(CC(=O)Nc4cccc(F)c4)[nH]n3)ncnc2c1)CCOP(=O)(O)O [barasertib] (0.833333 µM) | 0.0323 | 112% (inactive) |
| CN(C)C[C@H](O)Cn1c2ccc(Br)cc2c2cc(Br)ccc21 (racemic) [wiskostatin] (0.833333 µM) | 0.146 | 110% (inactive) |
| NS(=O)(=O)NCCNc1nonc1/C(=N/O)Nc1ccc(F)c(Br)c1 (10 µM) | 0.162 | 112% (inactive) |
| N[C@@H]1CCCN(c2c(/C=C3\SC(=O)NC3=O)cccc2-c2ccccc2)C1 (10 µM) | -0.0825 | 110% (inactive) |
| O=C[C@H](O)[C@@H](O)[C@H](O)CO [xylose] (10 µM) | -0.0367 | 108% (inactive) |
| CC(C)(Oc1ccc(C2CC2(Cl)Cl)cc1)C(=O)O (configuration not stated) [ciprofibrate] (10 µM) | -0.0908 | 109% (inactive) |
| Cc1nc2sccn2c(=O)c1CCN1CCC(=C(c2ccccc2)c2ccc(F)cc2)CC1 (10 µM) | 0.149 | 81.5% (inactive) |
| CC1(C)OC[C@H](NC(=O)Nc2ccc(Br)cc2Br)[C@H](c2ccccc2)O1 (10 µM) | -0.142 | 112% (inactive) |
| O=C(NO)C1(CS(=O)(=O)c2ccc(Oc3ccc(Cl)cc3)cc2)CCOCC1 (10 µM) | 0.0418 | 98.5% (inactive) |
| C=CCN1C[C@H](C)N([C@H](c2ccc(C(=O)N(CC)CC)cc2)c2cccc(O)c2)C[C@H]1C (10 µM) | 0.1 | 105% (inactive) |
| O=C(c1ccc(Nc2nccc(-c3cc4ccccc4s3)n2)cc1)N1CCC(N2CCCC2)CC1 (0.833333 µM) | 0.629 | 56% (active) |
